Source: PubChem BioAssay
IP6K1 inh – blocks human inositol hexakisphosphate kinase 1 | Q92551 | activity change, % (series mostly up to about 58 µM) | actives 0.81% (n = 140,000) | IP6K1 kinase, ADP-Glo luminescence, 2 h; active compounds read low; in the data active = activity change below about -25%; note: % is set by controls: 0 for no effect and ±100 for the full control effect
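ADP-Glo luminescence measures ADP made by human IP6K1 during a 2 h RT reaction with ATP/IP6 (mix at 1.3 mM/130 uM); top library doses 57.5 and 19.1 uM final.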
KDM5B inhibitor – inhibitors of human KDM5B histone demethylase; KDM5B demethylase, FDH-coupled NADH fluorescence (FDH is formaldehyde dehydrogenase); AID 1347165; Potency, µM (top dose mostly 57.7 µM), actives largely listed as inhibitors; actives 2.6% (n = 220,000); Q9UGL1; active = well fitted inhibition curve with a large enough effect; inconclusive = small, poorly fitted or top-dose-only effect; inactive = no such curve, though single readings can be large or run the other way; note: potency is the fitted concentration of half-maximal effect; 0% is about no effect; nearly all actives have a fitted effect of over 70% in size
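Here, H3K4me3 peptide (12.5 µM in substrate mix) is demethylated by KDM5BΔAP, 200 nM final, after 10 min compound exposure. Formaldehyde product is coupled through FDH (0.25 U/mL in mix) to NADH fluorescence; 30-min ΔRFU feeds dose-response curves.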
Active calls of the source: *; i = inactive; ? = inconclusive; . = not tested or not shown. An excerpt weighted towards active compounds, which were near 2.8% of everything screened.

SMILES	IP6K1 inh	KDM5B inhibitor
O=C(Cc1c[nH]c2ncc(-c3cccnc3)cc12)N1CCN(Cc2ccccc2)CC1	-16.5	i
CN(C)Cc1ccccc1-c1ccc2n(c1=O)C[C@H]1C[C@@H]2CN(C(=O)c2ccco2)C1	0.7	31.6µM*
Cc1ccccc1-c1ccc2n(c1=O)C[C@H]1C[C@@H]2CN(C(=O)c2ccc(F)cc2)C1	1.1	35.5µM*
CN(C)Cc1ccccc1-c1ccc2n(c1=O)C[C@H]1C[C@@H]2CN(C(=O)c2cnccn2)C1	3.1	?
COC(=O)C12CCC(CC1c1ccccc1)OC2=O (centres undefined)	.	i
C[C@H]1CCC[C@H](O)CCC/C=C/c2cc(O)cc(O)c2C(=O)O1	-15.9	.
CCOC(=O)[C@@H]1[C@H]2c3ccccc3N(C)C(=O)[C@H]2N(C(=O)NCc2ccccc2)[C@@H]1c1ccccc1	0.3	.
CCOc1ccc(Oc2ccc(OCc3cc(F)ccc3F)cc2)c(N)c1	3.3	.
O=C1NC2(CCN(Cc3ccccn3)C2)OCc2ccccc21 (centres undefined)	14.4	39.8µM*
O=C(c1ccc(F)cc1)N1C[C@@H]2C[C@H](C1)c1c(/C=C/c3ccc(Cl)cc3)ccc(=O)n1C2	-0.7	31.6µM*
Cc1ccc2c(n1)N(C)[C@H](CO)CCN(C1COC1)C2	-5.5	31.6µM*
CSCC(=O)Nc1ccc2n(c1=O)C[C@H]1C[C@@H]2CN(C(=O)c2ccccc2)C1	-1.3	?
O=C(c1ccccc1)N1C[C@@H]2C[C@H](C1)c1ccc(C3CCCCC3)c(=O)n1C2	10.4	39.8µM*
COc1cc2c(cc1OCC1CC1)NC(=O)C21CCN(C(=O)c2ccccc2)CC1	-15.7	i
Cc1ccccc1-c1ccc2n(c1=O)C[C@H]1C[C@@H]2CN(C(=O)NC2CCCCC2)C1	18.2	35.5µM*
CS(=O)(=O)N1C[C@H]2CCN(Cc3ccc[nH]3)C[C@H]21	18.0	14.1µM*
CCOC(=O)[C@H]1CN(C(=O)C2CCCC2)[C@]2(C)C(=O)N(CC3CC3)c3ccccc3[C@H]12	6.1	.
Cc1ccc2c(n1)N(C)[C@H](CO)CCN(CCC(C)C)C2	-5.5	31.6µM*
O=C(Nc1ccc2n(c1=O)C[C@H]1C[C@@H]2CN(C(=O)NC2CCCCC2)C1)c1ccccn1	-12.5	i
O=C(c1ccc(F)cc1)N1C[C@@H]2C[C@H](C1)c1c(C3CCCCC3)ccc(=O)n1C2	-5.2	i
Cc1sc2c(c1C)C(c1ccc(Cl)cc1)=N[C@@H](CC(N)=O)c1nnc(C)n1-2	6.0	.
CC(=O)O[C@H]1C[C@@H](C)O[C@H]2O[C@@H]3CC4CC[C@@H]5C(CC[C@]6(C)[C@@H](C7=CC(=O)OC7)CC[C@]56O)[C@@]4(C=O)C[C@H]3O[C@]21O (some centres undefined)	8.3	.
CCCn1c(C)c(C(=O)OCc2ccccc2)c2cc(O)ccc21	.	i
C[C@]12CC[C@H](O)C[C@@H]1CC[C@@H]1[C@@H]2CC[C@]2(C)[C@@H](C3=CC(=O)OC3)CC[C@]12O	5.6	.
CN1CCC[C@@H]1Cc1c[nH]c2ccc(Nc3ncccc3[N+](=O)[O-])cc12	-0.1	.
SMILES	IP6K1 inh	KDM5B inhibitor
O=C1CO[C@H]2CN(Cc3ccccn3)C[C@H]2N1Cc1ccccn1	4.4	?
COc1ccc2c(C)c(C(=O)N3CCC(C#N)(c4ccccc4)CC3)oc2c1	-0.5	20µM*
COCc1nnc2n1CCC(NC(=O)c1nn(C)c3ccccc13)CC2 (centres undefined)	-5.4	28.2µM*
O=C1CO[C@H]2CN(Cc3ncc[nH]3)C[C@H]2N1Cc1ccccn1	1.6	35.5µM*
CC(C)=CCC[C@]1(C)C=Cc2c(O)c3c(c(CC=C(C)C)c2O1)O[C@]12C(=C[C@@H]4CC1C(C)(C)O[C@@]2(C/C=C(/C)C(=O)O)C4=O)C3=O	-25.0*	.
Cc1ccccc1-c1ccc2n(c1=O)C[C@H]1C[C@@H]2CN(C(=O)CCC(=O)O)C1	20.8	?
Cn1ccc2ccc(C(=O)N3CCC(C#N)(c4ccccc4)CC3)cc21	-0.2	?
O=C1NC2(CCN(Cc3cccnc3)C2)OCc2ccccc21 (centres undefined)	17.2	i
C1NC2CC3CC1CC(C3)C2	.	i
CN(C)[C@@H]1C(=O)C(C(N)=O)=C(O)[C@@]2(O)C(=O)C3=C(O)c4c(O)ccc(Cl)c4[C@@](C)(O)C3C[C@@H]12 (some centres undefined)	15.6	.
CCOc1ccc(CN(CCc2ccc3c(c2)OCO3)Cc2ccc(OC)c(Br)c2)cc1	-14.6	?
CN1C(=O)CO[C@H]2CN(Cc3ccccn3)C[C@H]21	2.2	39.8µM*
CC(=O)N1C[C@@H]2C[C@H](C1)c1ccc(NC(=O)Nc3ccccc3)c(=O)n1C2	-5.6	28.2µM*
COc1ccc([C@@H]2CN(c3nccc(C)n3)[C@@H]3C4CCN(CC4)[C@@H]32)cc1	17.4	14.1µM*
O=C1CO[C@H]2CN(Cc3ccccn3)C[C@H]2N1c1ccccc1	-2.9	i
O=C(NC1CCCCC1)N1C[C@@H]2C[C@H](C1)c1ccc(C3CCCCC3)c(=O)n1C2	8.5	39.8µM*
Cc1ccccc1-c1ccc2n(c1=O)C[C@H]1C[C@@H]2CN(C(=O)c2cncnc2)C1	3.9	i
CCOC(=O)[C@H]1CN(C(=O)c2ccc(Cl)cc2)[C@]2(C)C(=O)N(CCOC(C)=O)c3ccccc3[C@H]12	4.0	.
COc1ccc([C@@H]2CN(S(=O)(=O)N3CCCC3)[C@@H]3C4CCN(CC4)[C@@H]32)cc1	12.9	i
Cc1ccccc1-c1ccc2n(c1=O)C[C@H]1C[C@@H]2CN(C(=O)Nc2cccc(F)c2)C1	-0.9	?
O=c1c(-c2cccs2)ccc2n1C[C@H]1C[C@@H]2CN(Cc2cc3ccccc3o2)C1	5.8	31.6µM*
COc1cc2c(cc1OCc1ccccc1)N(C(=O)c1cc3ccccc3[nH]1)CC21CCN(C)CC1	-9.3	?
C[C@@H]1CCC2[C@@H](C)C(=O)OC3O[C@@]4(C)CCC1[C@]32OO4 (some centres undefined)	-13.8	.
O=C(c1ccc(F)cc1)N1C[C@@H]2C[C@H](C1)c1ccc(C3CCCCC3)c(=O)n1C2	9.6	31.6µM*
O=C(c1cccs1)N1C[C@@H]2C[C@H](C1)c1ccc(C3CCCCC3)c(=O)n1C2	3.9	i
SMILES	IP6K1 inh	KDM5B inhibitor
Cc1ncsc1CCC(=O)N1C[C@@H](c2ccccc2)[C@@H]2[C@H]1C1CCN2CC1	5.3	i
O=C(Nc1ccc2n(c1=O)C[C@H]1C[C@@H]2CN(C(=O)c2ccccc2)C1)NC1CCCCC1	-2.4	35.5µM*
CC(=O)N1C[C@@H]2C[C@H](C1)c1ccc(NC(=O)COc3ccccc3)c(=O)n1C2	-4.0	?
CCOC(=O)[C@H]1CN([S+](=O)([O-])c2cccs2)[C@]2(C)C(=O)N(CCOC)c3ccccc3[C@H]12	14.0	.
CC(C)CCN(C1CCNCC1)C1CCOCC1	-9.2	?
N#CC(OC1OC(COC2OC(CO)C(O)C(O)C2O)C(O)C(O)C1O)c1ccccc1 (centres undefined)	17.6	.
COc1cc2c(cc1OCc1ccccc1)NC(=O)C21CCN(CC2CC2)CC1	-13.2	i
O=C(C1CCCCC1)N1C[C@@H]2C[C@H](C1)c1c(-c3cccs3)ccc(=O)n1C2	9.8	i
Cc1ccccc1-c1ccc2n(c1=O)C[C@H]1C[C@@H]2CN(Cc2cccs2)C1	-0.4	31.6µM*
O=C(Cc1ccc(F)cc1)N1CCN(Cc2ccccc2-c2cccnc2)CC1	1.9	.
